Source: PubChem
In the library only some 3.7% were active in any assay of this set; here they are far more common.
Autofluor counter: counter-screen for toxin protease inhibitors: compound fluorescence. actives 3.1% (n = 360,000). fluorescence intensity (test concentration not listed). compound autofluorescence counterscreen, microsphere flow cytometry; active compounds read high. AID 624483; in the data active = fluorescence intensity above about 16000; inconclusive = no clear call, values can overlap the other calls
BoNT F protease: BoNT F light chain protease inhibition. Multiplex microsphere protease cleavage assay, flow cytometry. inhibition, % at 10 µM. actives 0.22% (n = 360,000). AID 588497; in the data active = inhibition above about 35%, passing the limit was not always enough; inconclusive = no clear call, values can overlap the other calls
Anthrax LF prot: inhibitors of Bacillus anthracis lethal factor protease; multiplex microsphere protease cleavage assay, LF; inhibition, % at 10 µM; actives 0.12% (n = 360,000); P15917
Target sequence (P15917 whole entry, looked up): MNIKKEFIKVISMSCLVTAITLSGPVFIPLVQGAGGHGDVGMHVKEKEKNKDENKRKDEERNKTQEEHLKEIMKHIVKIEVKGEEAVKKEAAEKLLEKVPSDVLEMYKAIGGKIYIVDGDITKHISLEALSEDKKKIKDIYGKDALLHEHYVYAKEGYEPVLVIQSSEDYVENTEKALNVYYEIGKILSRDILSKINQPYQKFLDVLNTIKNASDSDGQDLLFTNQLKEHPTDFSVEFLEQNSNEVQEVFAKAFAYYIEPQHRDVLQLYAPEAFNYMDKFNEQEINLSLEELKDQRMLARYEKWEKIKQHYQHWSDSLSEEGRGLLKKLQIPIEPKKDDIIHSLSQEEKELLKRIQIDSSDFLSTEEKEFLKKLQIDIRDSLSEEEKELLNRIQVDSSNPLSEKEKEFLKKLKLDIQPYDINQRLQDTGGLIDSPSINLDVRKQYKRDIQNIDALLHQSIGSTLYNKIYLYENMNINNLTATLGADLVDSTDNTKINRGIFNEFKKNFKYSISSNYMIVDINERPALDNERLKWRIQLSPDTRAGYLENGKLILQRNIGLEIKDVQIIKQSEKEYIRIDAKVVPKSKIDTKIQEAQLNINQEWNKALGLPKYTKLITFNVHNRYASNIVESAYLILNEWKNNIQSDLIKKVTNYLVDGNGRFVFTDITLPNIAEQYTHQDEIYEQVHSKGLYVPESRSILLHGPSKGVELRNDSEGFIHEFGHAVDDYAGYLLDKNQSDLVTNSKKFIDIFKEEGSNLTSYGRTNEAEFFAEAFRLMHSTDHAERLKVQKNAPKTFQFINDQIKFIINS
BJeLR lethal: kills HRASV12-expressing BJeLR cells; BJeLR (HRASV12) viability, CellTiter-Glo ATP luminescence, 48 h; inhibition, % (no concentration beside the values); actives 0.17% (n = 300,000); AID 1554; in the data active = inhibition above about 50%; inconclusive = no clear call, values can overlap the other calls
Vc quorum ag-1: quorum light induction in luxS cqsA deficient V. cholerae. actives 0.16% (n = 350,000). activation, % at 18.7 µM. V. cholerae BH1578 lux reporter, luminescence, 6 h; in the data active = activation mostly above about 9.7%, no sharp cut-off; inconclusive = no clear call, values can overlap the other calls; inactive = mostly below about 3.7%
BoNT A protease: BoNT A light chain protease inhibition. multiplex microsphere protease substrate cleavage, flow cytometry. inhibition, % at 10 µM. actives 0.17% (n = 360,000). AID 588499
Vc quorum ag-2: quorum light induction in BH1578 reporter strain; shares compounds with Vc quorum ag-1; V. cholerae BH1578 lux reporter, luminescence, 6 h; AID 602243; 620 tested, under 10 active; activation, % at 50 µM; call rule not given here
Each line names hits and unclear results; the compound was inactive in the other large screens (follow-up assays come after a bar, where shown). Rule as the data show it, unless noted: active = inhibition above about 30%; inconclusive = no clear call, values can overlap the other calls; inactive = below that.

COC(=O)Cc1c(C)c2ccc(OC(=O)c3ccccc3)cc2oc1=O	none | Vc quorum ag-2 inactive
Cc1ccc2nc(SCc3nnc(-c4ccccc4Br)o3)[nH]c2c1	none | Vc quorum ag-2 inactive
COc1ccc(-c2noc(CCC(=O)N3CCN(c4cccc(C(F)(F)F)c4)CC3)n2)cc1	Vc quorum ag-1 25 | Vc quorum ag-2 inactive
Cc1ccc(OCCC(=O)OCC(=O)Nc2ccc3c(c2)OCO3)cc1	none | Vc quorum ag-2 inactive
Cc1noc(C)c1C(=O)OCC(=O)c1c[nH]c2ccccc12	Anthrax LF prot 53.2, BoNT A protease 47.2 | Vc quorum ag-2 inactive
COCCNC(=O)c1cnn2c1NC(c1ccco1)CC2C(F)(F)F (configuration not stated)	Vc quorum ag-1 17 | Vc quorum ag-2 inactive
COCC(=O)N1CCC(c2nc3ccccc3[nH]2)CC1	none (no result: BJeLR lethal)
Cc1ccc(S(=O)(=O)NCCC(=O)O)cc1	Vc quorum ag-1 33 | Vc quorum ag-2 inactive
COC(=O)Cn1cnc2ccccc2c1=O	none
CCCNC(=O)COC(=O)/C=C/c1ccc(C)o1	Vc quorum ag-1 active | Vc quorum ag-2 inactive
O=C(CNC(=O)c1ccncc1)Nc1ccc(F)c(F)c1	none | Vc quorum ag-2 inactive
Cc1nnc(NC(=O)CCN2C(=O)C3CC=CCC3C2=O)s1 (configuration not stated)	none (no result: BJeLR lethal)
Cc1ccc(F)c(S(=O)(=O)NC(=O)C2(C)CCN2C(=O)Cc2ccsc2)c1 (configuration not stated)	none (no result: BJeLR lethal)
CCOC(=O)CC(=O)Nc1nnc(C(C)C)s1	Vc quorum ag-1 17 | Vc quorum ag-2 inactive
C[C@@H]1CCCCO[C@H](CN(C)Cc2ccc3c(c2)OCO3)[C@@H](C)CN([C@H](C)CO)C(=O)c2cc(NC(=O)c3ccccc3)ccc2O1	none (no result: BJeLR lethal)
CCCCCCOC(=O)CCc1c(C)nc(N)[nH]c1=O	none
COc1ccc(/C=C2\COc3ccccc3C2=O)cc1OC	none
C[C@@H]1COc2cccc(N3CCC[C@H]3CO)c2S(=O)(=O)N1	none (no result: BJeLR lethal, Vc quorum ag-1)
O=C(Nc1cccc(Cl)c1)Nc1ccc(Cl)cn1	Vc quorum ag-1 32.1 | Vc quorum ag-2 inactive
CCOc1ccc(Nc2nc3c(c(=O)[nH]2)CCCC3)cc1	Vc quorum ag-1 145 | Vc quorum ag-2 inactive
CSc1ccccc1NC(=O)COc1ccc(S(=O)(=O)N2CCCC2)cc1	Autofluor counter 22225 | Vc quorum ag-2 inactive
O=C1NC(Cc2ccccc2)c2nc3ccc(F)cc3c(=O)n2-c2ncccc21 (configuration not stated)	none (no result: BJeLR lethal)
Cc1nc2ccc(C(=O)OCC(=O)N(C)c3ccccc3)cc2nc1C	none (no result: BJeLR lethal) | Vc quorum ag-2 inactive
CCCCN(Cc1nc2ccccc2c(=O)[nH]1)C(=O)CN1C(=O)NC2(CCCCC2)C1=O	Vc quorum ag-1 110 (no result: BJeLR lethal) | Vc quorum ag-2 inactive
CCN(C(=O)COc1ncnc2ccc(Br)cc12)C1CCS(=O)(=O)C1 (configuration not stated)	Vc quorum ag-1 17 | Vc quorum ag-2 inactive
COc1ccc(S(=O)(=O)Nc2ccc(S(=O)(=O)N3CCOCC3)cc2)cc1C	Vc quorum ag-1 17.9 | Vc quorum ag-2 inactive
Cc1ccc(S(=O)(=O)NCCC(=O)OCC(=O)N(Cc2ccccc2)C(C)(C)C)cc1C	none | Vc quorum ag-2 inactive
COCCN(C(=O)C1CCC1)c1nnc(-c2cccnc2)s1	none | Vc quorum ag-2 inactive
O=C(O)Cn1nc(-c2ccc(F)cc2)oc1=O	none
Cc1nn(C)c(Oc2ccccc2)c1CCNC(=O)CCl	none
O=C(c1cccc(Cl)c1)N1CCC(=O)N([C@H](COCc2ccccc2)Cc2ccccc2)CC1	none (no result: BJeLR lethal, Vc quorum ag-1)
COc1ccc(OCC(=O)NC2CCCN(Cc3ccc(Cl)cc3)C2)cc1 (configuration not stated)	none (no result: Vc quorum ag-1) | Vc quorum ag-2 inactive
CCOC(=O)c1sc2cc([N+](=O)[O-])cc(SCC(=O)OC)c2c1N	none
O=C(Nc1nonc1-c1ccc(Cl)cc1)c1ccccc1	none
CCC1(CC)NC(=O)N(CC(=O)OCC(=O)NC(=O)c2ccc(Cl)cc2)C1=O	none
Fc1ccc(NCc2cn3ccccc3n2)cc1	Vc quorum ag-1 17 | Vc quorum ag-2 inactive
COc1ccc(-c2nnc3c4ccccc4c(C)nn23)cc1	Autofluor counter 22622 | Vc quorum ag-2 inactive
COc1cccc(/C=C/c2ccc3cccc(O)c3n2)c1OC	BoNT F protease inconclusive
COc1cc(NS(=O)(=O)c2ccc(C)cc2)c2c(c1N)C(=O)c1ccccc1C2=O	none (no result: BJeLR lethal)
Cc1cccc(C)c1NC(=O)C(c1ccccc1)N1CCC(Cc2ccccc2)CC1 (configuration not stated)	none (no result: BJeLR lethal, Vc quorum ag-1)
CCNC(=O)CCSc1nnc(-c2ccco2)o1	Vc quorum ag-1 835 | Vc quorum ag-2 inactive
CCC1(CC)NC(=O)N(CC(=O)OCC(=O)NC(=O)c2ccccc2OC)C1=O	Autofluor counter inconclusive | Vc quorum ag-2 inactive
Cc1coc2c(C)c3oc(=O)c(CCC(=O)N[C@H](C(=O)O)C(C)C)c(C)c3cc12	none (no result: BJeLR lethal)
CCCOC(=O)c1ccc(NC(=O)C2CCCO2)cc1 (configuration not stated)	Vc quorum ag-1 16.7 | Vc quorum ag-2 inactive
CCOC(=O)c1c(-c2ccccc2)csc1NC(=O)c1nn(CC)cc1Br	none | Vc quorum ag-2 inactive
CC1CCCN(C(=O)Cn2c(-c3nonc3N)nc3ccccc32)C1 (configuration not stated)	Autofluor counter 18146 | Vc quorum ag-2 inactive
Cc1noc(C)c1NC(=O)Nc1cccc2c1O[C@H](CN(C)S(=O)(=O)c1cccs1)[C@@H](C)CN([C@H](C)CO)C2=O	none (no result: BJeLR lethal) | Vc quorum ag-2 inactive
COc1cc(C(C)=O)ccc1OCC(=O)Nc1cc(Cl)ccc1-n1cncn1	none (no result: BJeLR lethal) | Vc quorum ag-2 inactive
COc1ccc(CNC(=O)CSc2nc3c(oc4ccccc43)c(=O)n2CC2CCCO2)cc1 (configuration not stated)	none | Vc quorum ag-2 inactive
Cc1cc(C)n(C(=O)c2c([N+](=O)[O-])cnn2C)n1	none
CC(=O)Nc1c(Cl)cc2c(c1Cl)C(=O)c1ccccc1-2	none (no result: BJeLR lethal)
CC(C)OC(=O)c1c(NC(=O)CCC(=O)O)sc2c1CCCCC2	none
Cc1c(C(=O)NCc2cccc([N+](=O)[O-])c2)sc(=O)n1Cc1ccc(C(C)C)cc1	none (no result: BJeLR lethal)
Nc1nc(N)c2cc(CNc3ccc(Cl)c(Cl)c3)ccc2n1	none (no result: BJeLR lethal)
CC(=O)Nc1ccc(Oc2ccccc2)cc1	none
CC(C)N(C)c1ncnc2c1ncn2[C@H]1CN(CCN2CCOCC2)C[C@@H](CO)O1	none (no result: BJeLR lethal)
COc1ccc(CC(=O)NNC(=O)c2ccco2)cc1OC	none
Cc1cc(C(F)(F)F)n(-c2nc(C(=O)Nc3cccnc3)cs2)n1	none
COc1ccc(S(=O)(=O)n2nc(-c3cc(OC)c(OC)c(OC)c3)cc2N)cc1OC	none (no result: BJeLR lethal)
CCOC(=O)N1CCN(C(=S)NCCOC)CC1	Autofluor counter 18608 | Vc quorum ag-2 inactive
